Compound activity from PubChem BioAssay.
Nrf2 inh = inhibitors of Nrf2 signaling; 360,000 compounds, 2.1% hits; Potency, µM (top dose mostly 46 µM), for inactives: at the highest dose activity change, negative = inhibition, most hits filed as inhibitors; A549 ARE-Fluc reporter, luciferase luminescence, 18-24 h; further: on the % scale 0 is the no-effect control and ±100 the full control effect; nearly all actives have a fitted effect of over 60% in size
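A549 ARE_Fluc cells (5000/well, 5% FBS OPTI-MEM) pre-incubated 2 h, then treated with compounds 18-24 h at 37C/5% CO2 in concentration-response. CellTiter-Fluor viability read first; BugLite luciferase luminescence after 15 min at room temperature gives Nrf2 activity.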
ELG1 repair inh = blocks ELG1-dependent DNA repair in HEK293T cells. 330,000 compounds, 2.3% hits. AID 504467. HEK293T ELG1-luciferase reporter, luminescence, 16 h; DNA damage induced by 5-fluorouridine. Potency, µM (top dose mostly 46.1 µM), for the others: at the highest dose activity change, negative = inhibition, usual class: inhibitors; further: on the % scale 0 is the no-effect control and ±100 the full control effect; nearly all actives have a fitted effect of over 55% in size
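Quantitative HTS, concentration-response format. 2,000 cells/well co-treated with 5-fluorouridine and compound, 16 hr in 5% CO2 at 37 °C; ONE-Glo luminescence read after 30 min.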
A549 viability = kills or reduces viability of A549 cells in Nrf2 counter-screen | A549 ARE-Fluc cells, CellTiter-Fluor viability, 18-24 h | Potency, µM (titrated, usually from 46 µM), for inactives: top-dose activity change, negative = cytotoxicity, hits mostly inhibitors | 390,000 compounds, 0.16% hits; further: on the % scale 0 is the no-effect control and ±100 the full control effect
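A549 ARE_Fluc cells in 5% FBS OPTI-MEM were exposed to compounds in concentration-response for 18-24 h at 37 deg C. Viability was read by CellTiter-Fluor fluorescence (Ex 405/Em 525) after 30 min, before the luciferase read.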
IDH1 R132H inh = blocks human mutant IDH1 R132H enzyme; O75874; IDH1-R132H enzyme, NADPH consumption, diaphorase/resazurin fluorescence; Potency, µM (doses to about 76.6 µM), inactives show top-dose activity change, negative = inhibition, most hits filed as inhibitors; 390,000 compounds, 0.093% hits; AID 602179; further: on the % scale 0 is the no-effect control and ±100 the full control effect; nearly all actives have a fitted effect of over 65% in size
Target sequence (O75874 whole entry R132H, stated change not applied): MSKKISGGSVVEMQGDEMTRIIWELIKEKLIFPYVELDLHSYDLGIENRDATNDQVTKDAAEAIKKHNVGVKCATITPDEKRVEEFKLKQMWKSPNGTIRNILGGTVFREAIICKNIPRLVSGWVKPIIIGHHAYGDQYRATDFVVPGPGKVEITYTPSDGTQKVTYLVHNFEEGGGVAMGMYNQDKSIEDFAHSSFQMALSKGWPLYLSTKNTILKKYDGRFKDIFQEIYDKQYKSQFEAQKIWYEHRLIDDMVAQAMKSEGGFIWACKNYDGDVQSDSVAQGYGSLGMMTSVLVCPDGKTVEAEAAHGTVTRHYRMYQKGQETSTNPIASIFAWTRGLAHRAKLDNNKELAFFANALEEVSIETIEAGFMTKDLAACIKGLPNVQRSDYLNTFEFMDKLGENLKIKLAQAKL
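IDH1-R132H (0.5 ug/mL) preincubated 30 min with compound, then NADPH (0.016 mM) and alpha-KG (2 mM) added; 80 min at RT, pH 7.5. Remaining NADPH coupled via diaphorase/resazurin to fluorescence (540/590 nm); concentration-response curves normalized to no-enzyme control.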
Nrf2 ARE act = Nrf2 pathway activation; 410,000 compounds, 0.31% hits; AID 624171; Potency, µM (highest dose often 46.1 µM), inactives show top-dose activation, actives largely listed as activators; AREc32 ARE-luciferase reporter (MCF7-derived line), luminescence, 24 h; further: % of control where 0% means no effect; nearly all actives have a fitted effect of over 65% in size
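For detection, Steady-Glo was added and plates sat 30 min at RT; before that, AREc32_Fluc cells grown overnight in OPTI-MEM/5% FBS had been treated with 23 nL compound for 24 hr at 37 deg C.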
* marks the source's active call; other numbers are inactive results; ? = inconclusive; · = no result given; [ ] = dose if it differs, or a comment. Hits are enriched below; roughly 3.8% of the tested compounds scored in any of these assays. The call rests on the fitted dose curve; in most records, active means well fitted curve in the direction sought with a large enough effect; inconclusive means small, poorly fitted or top-dose-only effect, or another doubt; inactive means no such curve, though single readings can be large; an effect the other way counts as inactive or inconclusive. Potency means the concentration at half of the fitted maximal effect.

SMILES | Nrf2 inh | ELG1 repair inh | A549 viability | IDH1 R132H inh | Nrf2 ARE act
Cc1cc(N2CCN(c3ccccc3)CC2)n2ncnc2n1 | 21µM* | -9% | -5% | 9% | 0%
CCOc1cc(CN2CCN(c3cccc(C(F)(F)F)c3)CC2)ccc1OC | 0% | 26µM* | -1% | 6% | 3%
Cc1ccccc1-c1cc2nc(NCCN3CCNC3=O)n(C)c(=O)c2s1 | · | · | · | · | 4%
CCOC(=O)c1ccc(NC(=O)C2CCN(S(=O)(=O)Cc3ccccc3)CC2)cc1 | -2% | · | 2% | -5% | 0%
COc1ccc(Cl)cc1N1C(=O)/C(=C\c2sccc2C)N=C1SCC(=O)NC1CC1 | ? | 16µM* | -21% | 1% | 8%
CC[C@@H](C(=O)[C@@H](C)[C@@H](O)[C@H](C)CCc1ccc(C)c(O)c1C(=O)O)[C@H]1O[C@](CC)([C@H]2CC[C@](O)(CC)[C@H](C)O2)C[C@@H]1C | 5.2µM* | ? | 6.5µM* | -5% | -3%
Cc1cc(/N=C/C=C2\N(C)c3ccccc3C2(C)C)n(CCC#N)n1 | ? | ? | 15µM* | 2% | 1%
O=C(CCCn1c(=S)[nH]c2cc3c(cc2c1=O)OCO3)N1CCN(c2ncccn2)CC1 | ? | 15µM* | -10% | 6% | -1%
CC(C)(C)OC(=O)NCC12C=CC(O1)C1C(=O)N(Cc3ccccc3)C(=O)C12 (stereo not given) | · | 23µM* | -6% | 9% | 0%
CCCN1CCC(=O)N(C(CSc2ccc(Br)cc2)c2ccccc2)CC1 (stereo not given) | ? | · | -8% | · | ·
COc1ccc(/C=N/Nc2nc(Nc3ccccc3)nc(N3CCCCC3)n2)cc1OC | -18% | 5.8µM* | 2% | 2% | 0%
CCCCC[n+]1ccn(C2=C([O-])c3ccccc3C(=O)/C2=N\S(=O)(=O)c2ccccc2)c1 | ? | ? | ? | 0% | -2%
Cc1ccc(C2=Nc3ccccc3N(CC(=O)Nc3ccccc3C)C(=O)C2)cc1C | ? | · | -13% | -23% | 4%
Cc1ccccc1OCC(=O)Nc1ccccc1CO | · | 21% | 8% | 4% | 10µM*
Cc1cc(C)c2sc(N(CCCN(C)C)C(=O)c3ccc(S(=O)(=O)N4CCc5ccccc5C4)cc3)nc2c1 | · | 13µM* | · | · | ·
CCOC(=O)N1CCN(C(=O)COc2ccc(S(=O)(=O)NCc3ccccc3)cc2)CC1 | 18µM* | -16% | -18% | -3% | 0%
Cc1ccc(Nc2nc(N3CCOCC3)nc(N3CCOCC3)n2)cc1C | -18% | ? | ? | -2% | 7%
CCCOc1ccc(C2c3c(-c4ccccc4O)n[nH]c3C(=O)N2CCc2ccccc2)cc1OCC (stereo not given) | 22% | · | -2% | 0% | 0%
Cc1c(C(=O)N2CCN(Cc3ccc4c(c3)OCO4)CC2)sc2ncnc(N3CCN(c4ccccc4F)CC3)c12 | 1% | 6.5µM* | -3% | 5% | 1%
COc1cccc(N2C(=O)CSC23C(=O)N(CC(=O)Nc2cccc(Cl)c2)c2ccccc23)c1 (stereo not given) | ? | · | -29% | -9% | 1%
COc1ccc(N2CCN(C(c3ccccc3)c3sc4nc(-c5ccco5)nn4c3O)CC2)cc1 (stereo not given) | · | · | 1% | -15% | 0%
CCOC(=O)c1c(NC(=S)N2CCOCC2)sc2c1CCN(C(=O)OCC)C2 | ? | 23µM* | -11% | -14% | 4%
Cc1ccc(S(=O)(=O)Nc2cc(Cl)c(O)c3ncccc23)cc1 | 21µM* | ? | -23% | 22% | 6%
CN(C)S(=O)(=O)c1cccc(NC(=O)/C=C/c2ccc(S(=O)(=O)N3CCOCC3)cc2)c1 | 23µM* | 23µM* | -4% | 0% | 1%
CCOC(=O)C1(Cc2ccccc2)CCN(Cc2ccc(COC)o2)CC1 | ? | -6% | -1% | 0% | 0%
SMILES | Nrf2 inh | ELG1 repair inh | A549 viability | IDH1 R132H inh | Nrf2 ARE act
COc1ccc(N2CCN(C(=O)CCc3ccc(S(=O)(=O)NCC(C)C)cc3)CC2)cc1 | 26µM* | ? | -24% | 1% | 3%
O=C(N/N=C/c1cccnc1)c1ccccc1OCc1ccc(Br)cc1 | 2% | 12µM* | 1% | 12% | 9%
O=C(CSc1n[nH]c(-c2ccccn2)n1)Nc1ccc(Cl)cc1 | -17% | 21µM* | -3% | 3% | 0%
COc1cc(OC)cc(C(=O)Nc2ccc(N3CCN(C(=O)c4cccs4)CC3)cc2)c1 | ? | 15µM* | ? | 6% | 0%
O=C(O)c1ccc(CS(=O)c2cccc(C(F)(F)F)c2)o1 (stereo not given) | · | 10µM* | -4% | 0% | -1%
CC(NC(=O)c1cccc(S(=O)(=O)N2CCN(Cc3ccccc3)CC2)c1)c1ccccc1Cl (stereo not given) | ? | · | 2% | 6% | 0%
CC(C)CNC(=O)C1(C)CCCN1C(=O)c1cccnc1Oc1ccccc1 (stereo not given) | · | · | · | · | 0%[9.22 µM]
COc1cccc(NC(=O)Cn2cc(C=O)c3ccccc32)c1 | 14% | ? | 1% | -1% | 0%
Cc1ccc(NC(=O)Nc2cccc([N+](=O)[O-])c2)cc1F | ? | ? | ? | 3% | 9%
CC(CSc1nc2ccccc2s1)Cn1c(N2CCCC2)nc2c1c(=O)[nH]c(=O)n2C (stereo not given) | ? | 15µM* | -12% | 1% | 2%
O=C(CCSc1nnc2ccc3ccccc3n12)Nc1ccc(F)cc1 | -19% | 30% | -5% | 5% | 2%
O=C(CCCOc1ccccc1)Nc1cccnc1 | 11% | 2% | 4% | 3% | -1%
O=C1CCCC2=C1C1(CCC1)N=C(Nc1nc3ccccc3o1)N2 | -5% | · | 13% | · | ·
CC(Cl)C(=O)NC(=O)NC12CC3CC(CC(C3)C1)C2 (stereo not given) | -20% | ? | -2% | 2% | 3%[9.22 µM]
Cc1ccc(NC(=O)c2ccc(F)c(S(=O)(=O)NCCc3ccccc3)c2)cc1F | · | · | ? | 11% | -1%
Cc1ccc(CNC(=O)c2ccc(Cn3nc(C)c(Cl)c3C)o2)cc1 | -19% | -17% | 3% | 6% | 4%
CCOC(=O)C1(Cc2cccc(F)c2)CCN(Cc2ccc(COC)o2)CC1 | -1% | 23µM* | -1% | 6% | 0%
CCn1c(C(=O)N2CCC(C(=O)N3CCN(c4ccccn4)CC3)CC2)cc2sccc21 | -8% | 13µM* | 1% | -1% | -1%
Cc1ccc(-c2nnc(SCC(=O)N/N=C/c3ccccc3C(=O)O)n2-c2ccccc2)cc1 | · | 11% | · | · | ·
Cc1cc(C)c2cc(CN(CCO)C(=O)Nc3ccc(Cl)cc3)c(=O)[nH]c2c1 | ? | 18µM* | -8% | -2% | 9%
Cc1sc2nc(-c3ccncc3)[nH]c(=O)c2c1-c1ccccc1 | · | 1% | · | · | ·
